Data on 36 compounds can be found in PubChem BioAssay AID504652 (National Center for Advancing Translational Sciences (NCATS), 2011).

About 11,000 (3.1%) of roughly 360,000 compounds were called active. Only a selection was taken, and actives are over-represented in it overall. Values without a mark were called inactive. Cut-off read from the data, not from the text of the source: active = activity change below about -30%; inactive = the rest.
% is set by controls: 0 for no effect and ±100 for the full control effect.

D(1A) dopamine receptor (Homo sapiens), sequence (P21728 whole entry, looked up): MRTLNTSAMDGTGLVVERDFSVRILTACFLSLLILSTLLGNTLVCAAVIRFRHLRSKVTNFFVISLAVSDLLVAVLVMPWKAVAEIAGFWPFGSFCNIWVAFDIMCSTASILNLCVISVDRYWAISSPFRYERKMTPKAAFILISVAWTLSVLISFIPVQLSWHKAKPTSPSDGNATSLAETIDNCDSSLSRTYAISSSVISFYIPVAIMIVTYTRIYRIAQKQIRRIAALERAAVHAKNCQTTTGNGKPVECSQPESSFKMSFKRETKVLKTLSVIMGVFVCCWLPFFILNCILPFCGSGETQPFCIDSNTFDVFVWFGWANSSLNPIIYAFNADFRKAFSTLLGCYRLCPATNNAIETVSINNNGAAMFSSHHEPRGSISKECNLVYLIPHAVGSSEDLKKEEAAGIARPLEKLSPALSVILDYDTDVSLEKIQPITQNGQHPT

In this assay the target is D(1A) dopamine receptor (Homo sapiens) (UniProt P21728). Put plainly: Antagonist of Human D 1 Dopamine Receptor: qHTS. The settings on record: HEK293 TREx D1 cells, calcium flux, dopamine EC80; at 10 µM; active compounds read low. The essentials:
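Using tetracycline-induced force-coupled D1 Hek293 cells and a calcium dye, signals were followed for 180 s after compound, then for 180 s after EC80 dopamine, to detect inhibitors.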
Turning to `CCc1ccc(CN(Cc2ccco2)C(=O)c2ccccc2Cl)cc1`, the activity change, negative = inhibition is -13.4%.
On to `O=c1[nH]c2cc(Br)ccc2n2cccc12`, for which the activity change, negative = inhibition is 17.9%.
The same measure for `COc1ccccc1CCNC(=O)c1cccn1-c1nnc(N2CCCCC2)s1`: 13.6%.
Take `CN1CCOc2cc(S(=O)(=O)N3CCN(S(=O)(=O)c4c(F)cccc4F)CC3)cnc21`: the activity change, negative = inhibition was 1.83%.
Take `CC(=O)c1cccc(Nc2ccc3cc(S(=O)(=O)N4CCC(C)CC4)ccc3n2)c1`: the activity change, negative = inhibition was 13.5%.
Next, `COc1ccccc1OCCC(=O)OCC(=O)NC(=O)NC(C)(C)C`: -0.18%; `CCCCC12CN3CC(C)(CN(C1)C3c1ccc(O)c(OC)c1)C2=O` (stereo unspecified): 3.82%.
Next, `NC(=O)CC[C@@H]1NC(=O)[C@H](CO)NC(=O)c2cc([N+](=O)[O-])cc(I)c2NCC[C@@H](C(N)=O)NC1=O`: -14%.
Regarding `COCCNC(=O)c1cc(-c2cccc(Cl)c2)on1`, the activity change, negative = inhibition was -5.13%.
The same measure for `O=C(C1=C(O)C(=O)N(Cc2ccccc2)C1c1ccco1)c1ccco1` (stereo unspecified): -36.2% (active); for `CCOC(=O)CSc1nnc(NC(=O)c2cccc(S(=O)(=O)N3CCCC3)c2)s1`: -6.95%; for `CN1CCN(S(=O)(=O)c2ccc(N3CCN(c4ccccc4O)CC3)c([N+](=O)[O-])c2)CC1`: 7.38%.
`CCC(C)c1ccc2oc(-c3ccc(NC(=O)c4cc5ccccc5o4)cc3)nc2c1` (stereo unspecified): the activity change, negative = inhibition is -6.42%.
`COc1ccc(S(=O)(=O)c2c(Nc3ccc(C)cc3)sc(C(=O)c3ccc(C)cc3)c2N)cc1`: the activity change, negative = inhibition was -13.4%.
Next, `O=C(CSc1ccc([N+](=O)[O-])cn1)Nc1ccc(N2CCOCC2)c(Cl)c1`: -35.4% (active); `CCc1ccc(CNCc2c(C(=O)O)n(Cc3ccc(F)cc3Cl)c3cc(OC)ccc23)cc1`: 6.05%; `O=C(Nc1ccc2oc(-c3ccc(O)c(Br)c3)nc2c1)c1cc2ccccc2o1`: -6.68%.
In the case of `CCOc1ccc(N(CC(=O)NCCOc2ccccc2OC)S(=O)(=O)c2ccccc2)cc1`, the activity change, negative = inhibition is -9.44%.
For the compound `Cn1c(=O)c2c(nc(SCC(=O)Nc3ccc(F)cc3)n2Cc2ccc(Cl)cc2)n(C)c1=O`, the activity change, negative = inhibition is -3.1%.
As for `Cc1ccc2c(=O)c(C(=O)c3cccc(Cl)c3)cn(CC(=O)NCc3ccccc3)c2n1`, the activity change, negative = inhibition was -33.4% (active).
Next, `Cc1ccc(NC(=S)N(CCN(C)C)Cc2cccs2)cc1C`: -42.5% (active); `Cc1cccc(C(=O)Nc2ccc(-c3nc4ccccc4s3)c(C)c2)c1`: -25.8%.
With `Cc1ccc(C)c(Cn2c(C)c(CNCc3ccc(F)cc3)c(C(=O)O)c2C)c1`, the activity change, negative = inhibition was -10.2%.
The same measure for `COc1cccc(NC(=S)C(C#N)=C2N(C)c3ccccc3N2C)c1`: 0.557%; for `CCC(=O)N1CCN(c2ccccc2NC(=O)COc2cccc(C)c2C)CC1`: 3.4%; for `CC(C)c1ccc(NC(=O)c2cc(S(=O)(=O)N3CCc4ccccc4C3)ccc2F)cc1`: 3.76%.
`O=C(c1ccc(Oc2ccc(Cl)cc2)c([N+](=O)[O-])c1)N1CCCC1`: the activity change, negative = inhibition was -38.6% (active).
The same measure for `CC1CN(C(=O)CCC(=O)NCCCN2CCC(Cc3ccccc3)CC2)c2cc(Cl)ccc2O1` (stereo unspecified): -43.5% (active).
Next, `Cc1ccc(S(=O)(=O)c2nnn3c2nc(N2CCN(c4ccccc4F)CC2)c2cc(Cl)ccc23)cc1C`: -0.0376%; `CCOC(=O)NNc1cc(C(F)(F)F)ccn1`: -4.5%; `CCSc1nsc(NC(=O)Nc2cccc(C(C)=O)c2)n1`: -35% (active).
As for `Cn1c(=O)nc2n(-c3ccc(Br)cc3)c3cccc(Cl)c3cc-2c1=O`, the activity change, negative = inhibition is -15.6%.
For the compound `Cc1cccc2c(=O)cc(CSc3ccccc3NC(=O)C(C)C)[nH]c12`, the activity change, negative = inhibition was -2.11%.
The same measure for `NC1=NC(c2cc(F)cc(F)c2)n2c(nc3ccccc32)N1` (stereo unspecified): 0.602%.
The same measure for `O=C(Cn1ncc2c3ccccc3n(Cc3ccccc3)c2c1=O)NC1CCCCCC1`: -8.69%; for `Cc1ccc(S(=O)(=O)N(Cc2nc(-c3ccc(Cl)cc3)no2)C2CCCCC2)cc1`: -2.35%.
